This is part of a sample that, as a whole, favours compounds with a hit. Of some 79,000 tested, about 15% had one in any assay. The source made the active and inactive calls. Rule as the data show it: active = growth inhibition above about 70%; inactive = the rest.
What was measured:
[1] = NCI Yeast Anticancer Drug Screen. Data for the mgt1 strain (AID 153); settings: S. cerevisiae mgt1 mutant growth inhibition, stronger effect = higher value
Summary of the method: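 Vehicle-normalized growth inhibition is determined in mgt1 yeast, a strain selected for a defined alteration in DNA repair or cell cycle control.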

[2] = NCI Yeast Anticancer Drug Screen. Data for the rad50 strain (AID 155);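 also: 0% = growth of vehicle-only cultures of the same strain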; settings: S. cerevisiae rad50 strain growth inhibition, stronger effect = higher value
Summary of the method: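 A DNA repair-deficient yeast mutant serves as the test organism; compound-induced growth inhibition is calculated against vehicle-treated cells.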

[3] = NCI Yeast Anticancer Drug Screen. Data for the mec2-1 strain (AID 157); settings: S. cerevisiae mec2-1 strain, stronger effect = higher value
Summary of the method: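 Mutant yeast (mec2-1) grown with compound; growth inhibition relative to vehicle control reported.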

[4] = NCI Yeast Anticancer Drug Screen. Data for the rad14 strain (AID 159);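 also: 0% = growth of vehicle-treated control cultures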; settings: S. cerevisiae rad14 strain growth inhibition, stronger effect = higher value
Summary of the method: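 Vehicle-treated cultures served as the baseline for growth inhibition of a DNA repair-mutant yeast strain exposed to each compound.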

[5] = NCI Yeast Anticancer Drug Screen. Data for the sgs1 mgt1 strain (AID 161);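 also: 0% = growth of cultures given vehicle only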; settings: S. cerevisiae sgs1 mgt1 strain, stronger effect = higher value
Summary of the method: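 Percent growth inhibition was derived by comparing compound-exposed mutant yeast with vehicle-exposed cultures. The strain carries alterations in DNA damage repair.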

[6] = NCI Yeast Anticancer Drug Screen. Data for the CLN2oe strain (AID 163);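 also: 0% = growth of vehicle-only control cultures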; settings: S. cerevisiae CLN2oe strain, stronger effect = higher value
Summary of the method: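 Compounds are applied to yeast harbouring a defined cell-cycle control change; reduced growth compared with vehicle-treated controls gives the value.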

[7] = NCI Yeast Anticancer Drug Screen. Data for the cln2 rad14 strain (AID 165);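 also: 0% = growth equal to vehicle treated cultures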; settings: S. cerevisiae cln2 rad14 strain, stronger effect = higher value
Summary of the method: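 Readout is yeast growth inhibition versus vehicle-treated controls, using a strain with cln2 and rad14 alterations exposed to compound.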

[8] = NCI Yeast Anticancer Drug Screen. Data for the bub3 strain (AID 167); settings: S. cerevisiae bub3 mutant strain, stronger effect = higher value
Summary of the method: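 Inhibition values come from growth of compound-treated mutant yeast normalised to vehicle-treated controls.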

[9] = NCI Yeast Anticancer Drug Screen. Data for the wt2 strain (AID 169);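 also: 0% = growth of vehicle-treated yeast cultures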; settings: S. cerevisiae wt2 strain growth inhibition, stronger effect = higher value
Summary of the method: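 Against vehicle-treated controls, the growth of yeast exposed to each compound was compared, and the inhibition was recorded.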

[10] = NCI Yeast Anticancer Drug Screen. Data for the mlh1 strain (AID 171);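 also: 0% = growth of vehicle-treated control cultures of the same strain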; settings: S. cerevisiae mlh1 strain growth inhibition, stronger effect = higher value
Summary of the method: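 Measured: yeast growth. Reference: vehicle-treated controls. Organism: strain with a defined alteration affecting DNA damage repair or cell cycle control, treated with compound.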

[11] = NCI Yeast Anticancer Drug Screen. Data for the sgs1 strain (AID 173);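 also: 0% = growth of vehicle-only control cultures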; settings: S. cerevisiae sgs1 mutant, stronger effect = higher value
Summary of the method: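 Each compound was added to cultures of the altered yeast strain. Growth was recorded, and inhibition was derived by comparison with vehicle controls.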

[12] = NCI Yeast Anticancer Drug Screen. Data for the mlh1 rad18 strain (AID 175); settings: S. cerevisiae mlh1 rad18 strain growth inhibition, stronger effect = higher value
Summary of the method: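 Genetically defined yeast (DNA repair-deficient) exposed to compounds; growth inhibition determined relative to vehicle.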

[13] = NCI Yeast Anticancer Drug Screen. Data for the rad18 strain (AID 177); settings: S. cerevisiae rad18 mutant growth inhibition, stronger effect = higher value
Summary of the method: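 Vehicle-treated cultures served as the baseline for scoring compound-induced growth inhibition in DNA-repair-mutant yeast.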

[14] = at 5.0 µM (retest, dose inferred, filed as 0.5)
[15] = at 50.0 µM (retest, dose inferred, filed as 5.0)

Measured: growth inhibition

O=C(Nc1cccs1)c1ccccc1
inactive: [1]; at 1.2 µM -1% | [1]; at 3.7 µM -4% | [1]; at 11.0 µM -4% | [1]; at 33.0 µM 5% | [2]; at 1.2 µM -4% | [2]; at 3.7 µM -8% | [2]; [14] -155% | [2]; at 11.0 µM 10% | [2]; at 33.0 µM 42% | [3]; at 1.2 µM -1% | [3]; at 3.7 µM -1% | [3]; [14] -52% | [3]; at 11.0 µM -4% | [3]; at 33.0 µM 3% | [3]; [15] -42% | [3]; at 50.0 µM 30.1% | [3]; at 100.0 µM 51% | [4]; at 1.2 µM 0% | [4]; at 3.7 µM -3% | [4]; at 11.0 µM 0% | [4]; at 33.0 µM 23% | [5]; [14] -67% | [5]; [15] 66% | [5]; at 50.0 µM 65.8% | [6]; at 1.2 µM 0% | [6]; at 3.7 µM -1% | [6]; at 11.0 µM -1% | [6]; at 33.0 µM -1% | [6]; at 100.0 µM 53% | [7]; [14] -65% | [7]; [15] -62% | [7]; at 50.0 µM -0.2% | [8]; at 1.2 µM -12% | [8]; at 3.7 µM -9% | [8]; [14] -68% | [8]; at 11.0 µM -3% | [8]; at 33.0 µM -7% | [8]; [15] 8% | [8]; at 50.0 µM 13.8% | [8]; at 100.0 µM 64% | [9]; at 1.2 µM -1% | [9]; at 3.7 µM -1% | [9]; at 11.0 µM -2% | [9]; at 33.0 µM -2% | [9]; at 100.0 µM 67% | [10]; at 1.2 µM 6% | [10]; at 3.7 µM -5% | [10]; at 11.0 µM -5% | [10]; at 33.0 µM 2% | [11]; at 1.2 µM 0% | [11]; at 3.7 µM -1% | [11]; at 11.0 µM -1% | [11]; at 33.0 µM 3% | [12]; [14] -125% | [13]; at 1.2 µM -6% | [13]; at 3.7 µM -2% | [13]; at 11.0 µM 1% | [13]; at 33.0 µM 4%
active: [1]; at 100.0 µM 88% | [2]; [15] 82% | [2]; at 50.0 µM 94.8% | [2]; at 100.0 µM 92% | [4]; at 100.0 µM 80% | [10]; at 100.0 µM 86% | [11]; at 100.0 µM 86% | [12]; [15] 80% | [12]; at 50.0 µM 94.6% | [13]; at 100.0 µM 94%

Reference: PubChem BioAssay (NCI)
